We go through 40 sequences from the supplement of paper PMC10338343.

± gives the standard deviation.

The test relates to MILI (PIWIL2) piRISC loaded with piRNA #1 (26 nt). Briefly: pre-steady-state target cleavage rate (min^-1); guide: piRNA #1 5'p-UGAGGUAGUAGGUUGUAUAGUAUCCA; MIWI and MILI are mouse PIWI proteins and EfPiwi is from a freshwater sponge; tags in brackets are library labels; higher = faster piRNA-guided slicing of the target. The note with it: auxiliary factor: 500 nM mouse GTSF1. The gist of the method:
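In Cleave-'n-Seq, a transcribed, DNA-blocked target RNA library (0.1 nM) was combined with 1 nM active affinity-purified piRISC bearing one synthetic guide, with or without 500 nM GTSF1 partner protein. Reactions ran in HEPES–potassium acetate buffer at 33 °C for 0–8 or 0–960 min. Uncleaved targets were sequenced and normalised to depth and to weakly complementary targets, three trials were pooled, and k3 was capped at 0.0001 min^-1. The pre-steady-state cleavage rate was obtained by fitting a burst-and-steady-state model.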
As for GGAGACCUAUGUUUACAAGCUACUACCUCA, the “pre-steady-state target cleavage rate” value turned out to be 0.0793 ± 0.017.

On to GGAGACCUAACUAUUCAACCUAGUACCUCA, for which the “pre-steady-state target cleavage rate” value is 0.0158 ± 0.0076. GGAGACCAUACAAUACAACGUACUACCUCA: the “pre-steady-state target cleavage rate” value came to 0.0186 ± 0.0044. GGAGACCUAACUAUUGUACCUACUACCUCA: the “pre-steady-state target cleavage rate” value stood at 0.00477 ± 0.0036. For GGAGACCUAUGAAUACAUGCUACUACCUCA the value was 0.00268 ± 0.0026; for GGAGACCUUACUAUACAACCUACUAGCACA, 0.0607 ± 0.017. For GGAGACCUUACUAUACUUCCUACUACCUCA the value was 0.127 ± 0.011. For GGAGACCAUUCUAUAGAACCUACUACCUCA the value was 0.116 ± 0.015; for GGAGACCUAUGAAUGCAACCUACUACCUCA, 0.00733 ± 0.0031; for GGAGACCUUACUAUACAACCUACUACUCUCA, 0.242 ± 0.025. Consider GGAGACCUAUGAUAUGAACCUACUACGUGA, for which the “pre-steady-state target cleavage rate” value is below 0.0001. For GGAGACCUAUGAUAACAACCUACACCUCA the value was below 0.0001; for GGAGACCUAUGAUAUGUAGGAACUACCUCA, below 0.0001; for GGAGACCUUACUAUACAACCUACAACCUGA, 0.0284 ± 0.0093. For GGAGACCUAUGAAUACAACGUACUACCUGA the value was 0.00311 ± 0.0023; for GGAGAGGAUAGUAUAGAACCUACUACCUCA, 0.0708 ± 0.012; for GGAGACCUAUCUAUUCAACCUACAACCUCA, 0.0889 ± 0.011.

Consider GGAGACCUUACUUAACAACCUACUACCUCA, for which the “pre-steady-state target cleavage rate” value came to 0.101 ± 0.016.

Regarding GGAGACCUAUCUAUACAACCUAACUACCUCA, the “pre-steady-state target cleavage rate” value was determined as 0.00833 ± 0.0023. Turning to GGAGACCUAACAUUACAACCUACUACCUCA, the “pre-steady-state target cleavage rate” value worked out at 0.0283 ± 0.0089. Take GGAGUGGAUACUAUAAACCUACUACCUCA: the “pre-steady-state target cleavage rate” value is 0.0206 ± 0.0043.

GGAGACCUAACUUUACAACCUACUUCCUCA: the “pre-steady-state target cleavage rate” value worked out at 0.0099 ± 0.0053. In the case of GGAGACCUUACUAUACUACCUACUAGCUCA, the “pre-steady-state target cleavage rate” value amounted to 0.142 ± 0.016. For the sequence GGAGACCUAACUAUACUACCUACUACGUCA, the “pre-steady-state target cleavage rate” value was 0.0596 ± 0.018.

With GGAGACCUAUGAUAUGUUCCUACUUACCUCA, the “pre-steady-state target cleavage rate” value was below 0.0001.

Regarding GGAGACCUAUGAUAACAACCUACUAUCCUCA, the “pre-steady-state target cleavage rate” value amounted to 0.00426 ± 0.003.

Turning to GGAGAGGAUACUAUACAACCUCACUACCUCA, the “pre-steady-state target cleavage rate” value amounted to 0.00456 ± 0.0027. Regarding GGAGACCUAUGAAUACAAGCUACUAGCUCA, the “pre-steady-state target cleavage rate” value was 0.00622 ± 0.0027. To GGAGACCUAUGAAUACAACGUACAACCUCA belongs 0.00489 ± 0.0026; to GGAGACCUAUCUAUACAACCUAGCUACCUCA, 0.0218 ± 0.0062; to GGAGACCUAUGAUAUCUACCUACUACCUGA, below 0.0001. To GGAGACCUAUCUAUACUACCUACUAGCUCA belongs 0.0698 ± 0.014; to GGAGACCUAUGAUAACAAGCUAGUACCUCA, 0.00508 ± 0.0032; to GGAGACCAUACUAUACAACCUACUCCUCA, 0.0178 ± 0.0057.

Consider GGAGACCAUAGUAUACAACCUACAACCUCA, for which the “pre-steady-state target cleavage rate” value turned out to be 0.129 ± 0.017. To GGAGAGGAUACUAUACUACCUACUACCACA belongs 0.171 ± 0.016; to GGAGACCUAUGAUAUCAUCCUACUACCUCA, 0.00256 ± 0.0016; to GGAGACCUAUGUAAACAACCUACAACCUCA, 0.0135 ± 0.0041. For GGAGACCUAUGUAUACUUGCUACUACCUCA the value was 0.00505 ± 0.0014; for GGAGACCUAUCUAUACUACCUACAACCUCA, 0.0808 ± 0.009.
